PubChem BioAssay (NCI)
The panel holds about 83,000 compounds, 20% with a hit somewhere; the sample as a whole holds those more often.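 Growth was measured after 48 h exposure to one concentration of compound in 96-well plates. Values under 10 count as active.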 Unmarked numbers belong to inactive results. The source made the active and inactive calls.

Key:
Assay in all cases: NCI-60 one-dose screen, 48 h (100 = growth as untreated, 0 = no growth, -100 = all killed)
Conditions in all cases: 10 µM unless noted
[1] = tested on: SR leukemia
[2] = tested on: RPMI-8226 leukemia
[3] = tested on: OVCAR-8 ovarian
[4] = tested on: OVCAR-5 ovarian
[5] = tested on: OVCAR-4 ovarian
[6] = tested on: SK-OV-3 ovarian
[7] = tested on: IGROV1 ovarian
[8] = tested on: OVCAR-3 ovarian
[9] = tested on: HS 578T breast
[10] = tested on: NCI/ADR-RES ovarian
[11] = tested on: T-47D breast
[12] = tested on: BT-549 breast
[13] = tested on: MDA-MB-435 melanoma
[14] = tested on: SW-620 colon
[15] = tested on: MCF7 breast
[16] = tested on: HCT-116 colon
[17] = tested on: HCC-2998 colon
[18] = tested on: KM12 colon

Row | Structure (SMILES) | growth [1] | growth [2] | growth [3] | growth [4] [%] | growth [5] [%] | growth [6] | growth [7] | growth [8] | growth [9] [%] | growth [10] | growth [11] | growth [12] | growth [13] | growth [14] | growth [15] | growth [16] | growth [17] | growth [18]
1 | Cc1c(C(C)(C)C)cc(C(C)(C)C)c2c1CN(C)CO2 | 103% | 110% | 105% | 110 | 105 | 102% | 114% | 102% | 105 | 99.5% | 104% | 110% | 113% | 117% | 99.8% | 104% | 101% | 113%
2 | O=S(=O)(O)c1ccc(F)cc1 | 101% | 100% | 116% | 111 | 105 | 102% | 98.8% | 106% | 102 | 104% | 98.7% | 101% | 108% | 103% | 97.8% | 99% | 105% | 101%
3 | O=c1c2ccccc2sc2c(NCCCNCCO)nc3ccccc3c12 | -25.9% (active) | -14.8% (active) | 17.7% | 76.3 | 60.4 | 69.4% | 27% | 35.2% | 34 | 31.5% | 65.9% | 72.3% | 5.01% (active) | -62.4% (active) | -72.9% (active) | -57.5% (active) | -49.2% (active) | 6.31% (active)
4 | CC(=O)n1cc(/C=C2\N=C(c3ccc(Cl)cc3)N(c3ccc(S(=O)(=O)Nc4nccs4)cc3)C2=O)c2ccccc21 | 61.3% | 62% | 66.1% | 105 | 73.3 | 110% | 91.4% | 76.9% | 72.4 | 106% | 55.3% | 92.8% | 77% | 96.2% | 49.8% | 92.6% | 107% | 69.9%
5 | CCCCC(=O)Nc1nc2ccc(SCCC)cc2s1 | 6.63% (active) | 15.7% | 56.7% | 69 | 81.1 | 66% | 54.2% | 22.8% | 48.9 | 13% | 48% | 40.6% | 4.42% (active) | 34.6% | 35% | 31.1% | 77.1% | 34.1%
6 | CC[C@@]1(O)C(=O)OCc2c1cc1n(c2=O)Cc2c-1nc1ccccc1c2/C=N/OC(C)(C)C | -6.28% (active) | -2.84% (active) | 3.32% (active) | 10.5 | 30.1 | -15.7% (active) | 8.28% (active) | -27.3% (active) | 33 | 1.09% (active) | 2.25% (active) | -7.82% (active) | 13.5% | 11.5% | 2.42% (active) | 3.24% (active) | 6.39% (active) | 1.96% (active)
7 | Cc1ccc(Cn2cc(COc3ccc4c5ccnc(C)c5n(CCCc5ccccc5)c4c3)nn2)cc1 | 81.9% | 64.2% | 94.2% | 103 | 96 | 96.9% | 87.5% | 92.6% | 89.8 | 76.4% | 89.9% | 90.1% | 106% | 89.5% | 86.2% | 60% | 102% | 97.9%
8 | CC1(C)CC(=O)C2=C(C1)OC1=C(C(=O)CC(C)(C)C1)C2c1ccc(OCc2cn(-c3ccc(F)cc3F)nn2)cc1 | 58.6% | 92.7% | 95.3% | 124 | 94.4 | 100% | 102% | 95.3% | 96.2 | 94% | 98.5% | 110% | 92.4% | 118% | 87.2% | 91.9% | 122% | 90.2%
9 | CN1C(=O)C2(NN=C(c3cccc4ccccc34)S2)c2ccccc21 (stereo unspecified) | 28.5% | 18.2% | 26.2% | 50.2 | 20 | 26.5% | 39.4% | 40.2% | 51.1 | 29% | 5.27% (active) | 30.1% | 57.8% | 35.5% | 24% | 14.8% | 51.7% | 30.8%
10 | CCOC(=O)C1=C(N)Oc2cc(OC)ccc2C1c1ccc(F)c(F)c1 (stereo unspecified) | 12.7% | 6.63% (active) | 36% | 56.9 | 69.4 | 22.8% | 54.1% | 17.7% | 28.4 | 25.5% | 36.4% | 50.2% | -15.8% (active) | 21.1% | 16.6% | 31.8% | 54.5% | 27%
11 | N#CC1=C(N)Oc2c(ccc3ccccc23)C1c1cc(=O)oc2ccc(Cl)cc12 (stereo unspecified) | 22.9% | 30.7% | 27.7% | 51.6 | 65.8 | 16.9% | 39.8% | -9.67% (active) | 47.5 | 12.2% | 47.7% | 49% | -43.2% (active) | 29.6% | 19.7% | 12.7% | 36.6% | 21.5%
12 | C=C1C(=O)O[C@H]2[C@H]1CC/C(C(=O)Nc1ccc(OC)c(C(N)=O)c1O)=C\CC[C@@]1(C)O[C@@H]21 | 22.3% | 70.8% | 68.2% | 75.1 | 67.2 | 80.7% | 55.5% | 25.4% | 77.4 | 92.5% | 16.9% | 30.4% | 60.6% | 23.8% | 31.1% | 23.8% | 102% | 85%
13 | Cc1cc(-c2ccccc2)nc2ccccc12 | 97.1% | 83.3% | 98.1% | 115 | 90.1 | 74.9% | 92.5% | 105% | 97.3 | 102% | 99.4% | 108% | 109% | 102% | 65.1% | 99.7% | 106% | 106%
14 | Cl[C@@H]1CCO[C@H](c2cc3ccccc3c3ccccc23)C1 | 93.8% | 83.3% | 98.9% | 91.5 | 94.8 | 97.2% | 97.9% | 108% | 103 | 103% | 99.5% | 87.4% | 101% | 95.4% | 97.5% | 90.3% | 94.8% | 100%
15 | COc1cc(C(=O)NNC(=O)c2ccccc2O)cc(OC)c1OC | 77.8% | 86.8% | 82.9% | 103 | 110 | 87.8% | 98.8% | 109% | 95.1 | 94.5% | 82.5% | 120% | 96.9% | 103% | 92.2% | 101% | 97.1% | 103%
16 | O=C(Nc1ccc(F)cc1)Nc1ccc(Cl)c([N+](=O)[O-])c1 | 31.8% | -28% (active) | 17.8% | 44.3 | 16.5 | 34% | 22.4% | 10.1% | 55.8 | 14.1% | 6.68% (active) | 42.4% | 21.1% | 19% | 7.97% (active) | 7.12% (active) | 20.2% | 12.4%
17 | Fc1cccc(F)c1C#Cc1ccc2cccnc2c1 | 75.4% | 70.2% | 87.3% | 136 | 75.1 | 95.7% | 56.3% | 83.5% | 91.6 | 90.8% | 22.3% | 95.6% | 107% | 90.5% | 14.8% | 74.6% | 68.6% | 79.1%
